Drawing on PubChem BioAssay (Tox21), this text covers Potency and outcome for seven compounds.

A short description of experiment [1]: qHTS assay to test for compound auto fluorescence at 535 nm (green) in HEK293 cells (AID 720680). Background: In qHTS, concentration-response curves come from the screen itself.
Experiment [2] in a line: qHTS assay to test for compound auto fluorescence at 460 nm (blue) in HEK293 cell free culture (AID 720681). The gist of the method:
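Test compounds were pinned into cell-free culture medium (DMEM with 10% FBS) and fluorescence was read directly at Ex/Em 405/460 nm. Signals were expressed as fluorescence equivalents of triamterene, with DMSO vehicle as control.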

Experiment [3] in a line: qHTS assay to test for compound auto fluorescence at 535 nm (green) in HEK293 cell free culture (AID 720682). A digest of the protocol: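 Fluorescein serves as the green reference fluorophore; each compound's intrinsic emission at 535 nm (excitation 485 nm) is reported as an equivalent amount of that dye, measured in serum-containing DMEM without cells.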
A short description of experiment [4]: qHTS assay to test for compound auto fluorescence at 590 nm (red) in HEK293 cell free culture (AID 720683). A digest of the protocol: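 Tox21 10K library compounds were pinned into cell-free DMEM with 10% FBS and fluorescence was read at excitation 540 nm. Activity is expressed as Rose Bengal sodium equivalency.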
Experiment [5] in a line: qHTS assay to test for compound auto fluorescence at 590 nm (red) in HepG2 cell free culture (AID 720684). A digest of the protocol:
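Ex 540 / Em 590 nm read of compound in cell-free MEM (10% FBS). Rose Bengal sodium reference.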

A short description of experiment [6]: qHTS assay to test for compound auto fluorescence at 460 nm (blue) in HepG2 cell free culture (AID 720685). The gist of the method: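 Cell-free plates of MEM plus 10% FBS received 23 nL compound or DMSO vehicle; blue-channel (405/460 nm) intensity scored against triamterene as reference fluorophore.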
The nature of experiment [7]: qHTS assay to test for compound auto fluorescence at 535 nm (green) in HepG2 cell free culture (AID 720686).
Experiment [8] in a line: qHTS assay to test for compound auto fluorescence at 460 nm (blue) in HepG2 cells (AID 720687). The gist of the method: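 Cells (2,000/well in MEM with 10% FBS) attached overnight at 37 C, then were exposed to compound or DMSO for 1 hr at 37 C, 5% CO2. Fluorescence read at Ex/Em 405/460 nm, expressed as triamterene-equivalent signal.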
Experiment [9] deals with Glucocorticoid receptor (Homo sapiens) (UniProt P04150). As to the kind of experiment: qHTS assay to identify small molecule agonists of the glucocorticoid receptor (GR) signaling pathway (AID 720691; active = well fitted activation curve with a large enough effect in the signal ratio in the repeat runs, not every such curve was filed as active; the % refers to the signal ratio). The conditions noted are these: GR-bla HeLa, beta-lactamase reporter ratio, 18 h; activation: at 62.4 µM (top of the series). A digest of the protocol: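 Agonist-mode qHTS in HeLa cells stably expressing a glucocorticoid-response-element beta-lactamase reporter. Fluorescence intensity read with FRET substrate (2 h, room temperature) after 18 h compound treatment at 37 C.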
Glucocorticoid receptor (Homo sapiens), sequence (P04150 whole entry, looked up): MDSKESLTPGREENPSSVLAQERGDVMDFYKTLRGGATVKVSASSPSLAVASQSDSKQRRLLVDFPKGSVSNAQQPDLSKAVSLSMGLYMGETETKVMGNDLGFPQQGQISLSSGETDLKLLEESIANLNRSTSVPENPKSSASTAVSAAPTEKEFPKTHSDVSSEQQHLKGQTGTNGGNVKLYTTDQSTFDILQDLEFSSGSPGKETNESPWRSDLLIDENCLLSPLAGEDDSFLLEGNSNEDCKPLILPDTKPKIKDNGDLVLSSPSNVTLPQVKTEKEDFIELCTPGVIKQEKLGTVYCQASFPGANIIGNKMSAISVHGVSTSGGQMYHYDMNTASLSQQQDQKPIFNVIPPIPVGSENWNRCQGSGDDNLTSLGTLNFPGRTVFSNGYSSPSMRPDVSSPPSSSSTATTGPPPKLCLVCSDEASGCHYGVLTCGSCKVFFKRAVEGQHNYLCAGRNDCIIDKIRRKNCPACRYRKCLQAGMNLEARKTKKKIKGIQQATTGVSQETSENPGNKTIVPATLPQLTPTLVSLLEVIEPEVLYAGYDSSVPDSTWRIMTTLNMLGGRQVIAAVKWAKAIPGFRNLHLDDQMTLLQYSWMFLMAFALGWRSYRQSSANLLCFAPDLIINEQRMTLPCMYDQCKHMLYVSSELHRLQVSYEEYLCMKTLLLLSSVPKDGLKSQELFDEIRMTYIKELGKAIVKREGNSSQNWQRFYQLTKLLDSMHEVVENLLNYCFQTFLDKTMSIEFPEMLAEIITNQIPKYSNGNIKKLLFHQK

For experiment [10] the target is unchanged. As to the kind of experiment: qHTS assay to identify small molecule antagonists of the glucocorticoid receptor (GR) signaling pathway (AID 720692; active = well fitted inhibition curve with a large enough effect in the signal ratio in the repeat runs, not every such curve was filed as active; the % refers to the signal ratio; note: potency is the fitted concentration of half-maximal effect). A digest of the protocol:
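Inhibition of dexamethasone-driven (5 nM final) beta-lactamase expression was measured in GRE-reporter HeLa cells over 18 h at 37C. Fluorescence was read after 2 h with the B/G FRET substrate at room temperature.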

Experiment [11] is described as follows: qHTS assay to identify small molecule antagonists of the glucocorticoid receptor (GR) signaling pathway - cell viability counter screen (AID 720693). Note: nearly all actives have a fitted effect of over 55% in size.
Experiment [12] can be described thus: qHTS assay for identifying genotoxic compounds that show differential cytotoxicity against isogenic chicken DT40 cell lines with known DNA damage response pathways - wild type cell line (AID 743012). Note: nearly all actives have a fitted effect of over 60% in size. Note: potency is the fitted concentration of half-maximal effect. The gist of the method:
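Viability by ATP luminescence (CellTiter-Glo, 30 min RT) after 40 h compound treatment at 37 C/5% CO2, using 300 parental DNA repair-proficient DT40 cells per well.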

Experiment [13] is described as follows: qHTS assay for identifying genotoxic compounds that show differential cytotoxicity against isogenic chicken DT40 cell lines with known DNA damage response pathways - Rev3 mutant cell line (AID 743014). Note: nearly all actives have a fitted effect of over 55% in size. Note: potency is the fitted concentration of half-maximal effect.
Experiment [14] can be described thus: qHTS assay for identifying genotoxic compounds that show differential cytotoxicity against isogenic chicken DT40 cell lines with known DNA damage response pathways - Rad54/Ku70 mutant cell line (AID 743015). Note: nearly all actives have a fitted effect of over 60% in size.
Experiment [15] is described as follows: qHTS assay to identify small molecule antagonists of the androgen receptor (AR) signaling pathway - cell viability counter screen (AID 743033; note: nearly all actives have a fitted effect of over 45% in size).
The nature of experiment [16]: qHTS assay to identify small molecule antagonists of the androgen receptor (AR) signaling pathway using the MDA cell line - cell viability counter screen (AID 743041; note: nearly all actives have a fitted effect of over 45% in size). A digest of the protocol: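 In this qHTS counter assay, fluorescence intensity after CellTiter-Fluor addition indicated viability of MDA-kb2 AR-luc cells given compounds and R1881 for 16 h at 37C.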
Experiment [17] concerns the target Androgen receptor (Homo sapiens) (UniProt P10275). Description: qHTS assay to identify small molecule agonists of the androgen receptor (AR) signaling pathway (AID 743036; active = well fitted activation curve with a large enough effect in the signal ratio in the repeat runs, with a control signal flat, not every such curve was filed as active; the % refers to the signal ratio; note: potency is the fitted concentration of half-maximal effect). A digest of the protocol: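 Fluorescence from a beta-lactamase FRET substrate served as read-out in AR-UAS-bla GripTite HEK293 cells. Cells were treated with DMSO-dissolved compounds for 16 h at 37C, then with LiveBLAzer B/G substrate for 2 h at room temperature.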

Experiment [18] shares this target. As to the kind of experiment: qHTS assay to identify small molecule agonists of the androgen receptor (AR) signaling pathway using the MDA cell line (AID 743040; note: nearly all actives have a fitted effect of over 20% in size; note: potency is the fitted concentration of half-maximal effect). The gist of the method: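 Cell-based luciferase reporter: MDA-kb2, MMTV promoter (AR + GR response elements). 16 h compound exposure at 37C; ONE-Glo, 30 min RT, luminescence.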
For experiment [19] the target is unchanged. Description: qHTS assay to identify small molecule antagonists of the androgen receptor (AR) signaling pathway using the MDA cell line (AID 743042; note: nearly all actives have a fitted effect of over 55% in size). The gist of the method: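 MDA-kb2 cells (human breast carcinoma, stably carrying an MMTV-luciferase reporter responsive to AR and GR) were plated at 3,000 cells/well and preincubated 5 hr at 37C, then given compound plus R1881 agonist for 16 h. ONE-Glo luminescence was read.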

Experiment [20] shares this target. As to the kind of experiment: qHTS assay to identify small molecule antagonists of the androgen receptor (AR) signaling pathway (AID 743035; active = well fitted inhibition curve with a large enough effect in the signal ratio in the repeat runs, not every such curve was filed as active; the % refers to the signal ratio). A digest of the protocol:
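Antagonist mode: AR-bla HEK293 cells co-treated with test compounds and agonist R1881 for 16 h at 37C, 5% CO2. Beta-lactamase activity read as FRET fluorescence after 2 h room-temperature substrate loading.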

Inconclusive results are not listed. Calls of active or inactive are those of the source. Unless noted, calls come from the whole dose curve; as a rule, active = well fitted curve in the direction sought with a large enough effect in the repeat runs; inconclusive = weak or mixed curves; inactive = no such curve, though single readings can be large; an effect the other way counts as inactive or inconclusive.

Androgen receptor (Homo sapiens), sequence (P10275 whole entry, looked up): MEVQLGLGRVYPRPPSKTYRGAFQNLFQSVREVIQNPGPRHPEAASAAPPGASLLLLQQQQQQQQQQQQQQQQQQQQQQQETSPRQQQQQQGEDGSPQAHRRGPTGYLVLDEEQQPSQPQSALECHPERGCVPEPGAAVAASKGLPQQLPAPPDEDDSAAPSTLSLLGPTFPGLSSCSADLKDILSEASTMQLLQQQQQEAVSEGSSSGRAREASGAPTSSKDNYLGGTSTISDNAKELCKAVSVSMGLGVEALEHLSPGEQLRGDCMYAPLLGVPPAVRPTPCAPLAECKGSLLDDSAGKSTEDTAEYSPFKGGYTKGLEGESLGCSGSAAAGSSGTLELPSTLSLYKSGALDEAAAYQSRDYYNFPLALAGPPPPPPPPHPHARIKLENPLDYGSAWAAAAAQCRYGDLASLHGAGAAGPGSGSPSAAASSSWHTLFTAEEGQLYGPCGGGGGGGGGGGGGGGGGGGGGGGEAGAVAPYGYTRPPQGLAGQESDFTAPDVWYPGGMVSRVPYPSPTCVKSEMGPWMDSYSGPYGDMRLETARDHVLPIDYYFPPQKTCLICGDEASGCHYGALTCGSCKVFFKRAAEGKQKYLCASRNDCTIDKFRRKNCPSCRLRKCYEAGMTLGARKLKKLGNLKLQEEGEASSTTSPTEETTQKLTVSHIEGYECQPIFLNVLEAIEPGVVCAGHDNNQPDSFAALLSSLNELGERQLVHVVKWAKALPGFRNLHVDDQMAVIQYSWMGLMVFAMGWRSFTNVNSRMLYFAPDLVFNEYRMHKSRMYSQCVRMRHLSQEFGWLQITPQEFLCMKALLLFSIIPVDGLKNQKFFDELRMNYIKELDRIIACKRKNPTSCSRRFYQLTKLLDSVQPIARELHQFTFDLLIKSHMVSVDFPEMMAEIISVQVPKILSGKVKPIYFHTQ

Take `CC(=O)N[C@@H]1C(O[C@H]2O[C@H](C(=O)O)C(O)[C@H](O)[C@H]2O)[C@H](O)[C@@H](CO)O[C@H]1O[C@@H]1C(C(=O)O)O[C@@H](O[C@H]2[C@H](O)[C@@H](CO)OC(O)[C@@H]2NC(C)=O)[C@H](O)[C@H]1O` (some centres not stated): the Potency entry in experiment [1], in experiment [2], in [3], in [4], in [5] and in experiment [7] was “inactive” in each case. Also, the Potency entry in [9], in experiment [10], in experiment [11], in experiment [12], in experiment [13] and in [14] was “inactive” throughout. Further, the Potency result in experiment [15] and in experiment [16] was “inactive” each time. Further, the compound was classed as inactive in experiment [6] and in [8].
For the compound `Nc1ncnc(Nc2ccc(Cl)cc2)n1`, the Potency result in [1], in experiment [2], in experiment [3], in experiment [4], in experiment [5] and in experiment [7] was “inactive” throughout. The Potency result in [9], in experiment [10], in experiment [11], in experiment [12], in [13] and in [14] was “inactive” in each case. For the same compound, the Potency result in [15] and in [16] was “inactive” each time. In addition, the outcome in experiment [6] and in experiment [8] was inactive.
As to `CCCc1ccc(C(=O)O)cc1`, the Potency entry in [1], in experiment [2], in experiment [3], in [4], in [5] and in experiment [7] was “inactive” each time. The Potency entry in experiment [9], in experiment [10], in experiment [11], in experiment [12], in experiment [14] and in experiment [15] was “inactive” throughout. In addition, the Potency result in experiment [16] was “inactive”. The call in [6] and in [8] was inactive.
Regarding `C[C@]12CC[C@@H]3c4ccc(OC(=O)c5ccccc5)cc4CC[C@H]3[C@@H]1CC[C@@H]2O`, the Potency entry in experiment [1], in [2], in experiment [3], in [4], in experiment [5] and in experiment [7] was “inactive” in each case. For the same compound, the Potency result in experiment [9], in [11], in experiment [15], in experiment [16] and in experiment [19] was “inactive” in each case. Further, the outcome in experiment [6] and in [8] was inactive. The Potency in [10] was 6.01 µM (active); in experiment [12], 2.98 µM (active); in experiment [13] it was 9.44 µM (active); in experiment [17], 3.38 µM (active); in [18], 1.33 µM (active).
As for `O=C(OC[C@H]1O[C@](O)(COC(=O)c2cccnc2)[C@@H](OC(=O)c2cccnc2)[C@@H]1OC(=O)c1cccnc1)c1cccnc1`, the Potency entry in experiment [1], in [2], in [3], in experiment [4], in [5] and in [7] was “inactive” in each case. Moreover, the Potency entry in experiment [9], in experiment [10], in experiment [11], in experiment [12], in experiment [14] and in experiment [15] was “inactive” in each case. For the same compound, the Potency result in [20], in experiment [17], in experiment [18], in experiment [16] and in experiment [19] was “inactive” each time. The compound was called inactive in experiment [6] and in experiment [8].
Take `Nc1nc2c(c(=O)[nH]1)N(C=O)C(CNc1ccc(C(=O)N[C@@H](CCC(=O)O)C(=O)O)cc1)CN2` (some centres not stated): the Potency entry in experiment [1], in [2], in experiment [3], in [4], in experiment [5] and in [7] was “inactive” each time. Moreover, the Potency result in experiment [9], in experiment [10], in [11], in [12], in experiment [14] and in experiment [15] was “inactive” each time. The Potency entry in [20], in [18], in [16] and in [19] was “inactive” in each case. For the same compound, the compound was classed as inactive in experiment [6] and in experiment [8].
Regarding `CC[C@H](C)[C@@H]1NC(=O)[C@H](Cc2ccc(O)cc2)NC(=O)[C@@H](N)CSSC[C@@H](C(=O)N2CCC[C@H]2C(=O)N[C@@H](CC(C)C)C(=O)NCC(N)=O)NC(=O)[C@H](CC(N)=O)NC(=O)[C@H](CCC(N)=O)NC1=O`, the Potency result in [1], in experiment [2], in [3], in experiment [4], in experiment [5] and in experiment [7] was “inactive” each time. Further, the Potency result in [9], in experiment [10], in [11], in [12], in experiment [14] and in experiment [15] was “inactive” in each case. The Potency entry in experiment [16] is “inactive”. In addition, the call in experiment [6] and in experiment [8] was inactive.
